Results on 21 compounds are retold here after PubChem BioAssay (NCATS).

The nature of test [1]: AP1 Signaling Pathway (AID 357).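 Note: ME-180 reporter cells stimulated with EGF at its EC50 level; % is set by controls: 0 for no effect and ±100 for the full control effect.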 The settings on record: ME-180 AP-1-bla reporter, EGF-induced, beta-lactamase ratio, 5 h; at 17.2 µM (top of the series) unless noted. The gist of the method: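 Titration-series screen for positive or negative modulators of EC50 EGF-induced signaling in ME-180 cells carrying an AP-1-driven beta-lactamase reporter. After 5 hours at 37 degrees Celsius, CCF4 460nm/530nm emission ratio gave %Activity; AC50 values derived.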

Test [2] is described as follows: Stat Signaling Pathway (AID 446).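 Note: ME-180 cervical cancer cells given 40 pM IL-6 alongside compound; SIE-controlled beta-lactamase reporter measured as 460/530 nm FRET emission ratio; % is set by controls: 0 for no effect and ±100 for the full control effect.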 The settings on record: ME-180 SIE beta-lactamase reporter, IL-6 stimulated, 5 h; at 17.2 µM (top of the series) unless noted. The gist of the method:
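Compound effects on IL-6-induced STAT reporter activity were measured in ME-180 cells. After overnight culture, cells were co-treated with 40 pM IL-6 for 5 hrs before beta-lactamase substrate loading at room temperature.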

In test [3] the target is Glucocorticoid receptor (Homo sapiens) (UniProt P04150). The test is described as follows: GR-GFP Redistribution (AID 450;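 active = compounds whose dose series gives a full or clear partial fitted curve of increased nuclear translocation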; note: potency is the fitted concentration of half-maximal effect).
Glucocorticoid receptor (Homo sapiens), sequence (P04150 whole entry, looked up, the tested form may be a part): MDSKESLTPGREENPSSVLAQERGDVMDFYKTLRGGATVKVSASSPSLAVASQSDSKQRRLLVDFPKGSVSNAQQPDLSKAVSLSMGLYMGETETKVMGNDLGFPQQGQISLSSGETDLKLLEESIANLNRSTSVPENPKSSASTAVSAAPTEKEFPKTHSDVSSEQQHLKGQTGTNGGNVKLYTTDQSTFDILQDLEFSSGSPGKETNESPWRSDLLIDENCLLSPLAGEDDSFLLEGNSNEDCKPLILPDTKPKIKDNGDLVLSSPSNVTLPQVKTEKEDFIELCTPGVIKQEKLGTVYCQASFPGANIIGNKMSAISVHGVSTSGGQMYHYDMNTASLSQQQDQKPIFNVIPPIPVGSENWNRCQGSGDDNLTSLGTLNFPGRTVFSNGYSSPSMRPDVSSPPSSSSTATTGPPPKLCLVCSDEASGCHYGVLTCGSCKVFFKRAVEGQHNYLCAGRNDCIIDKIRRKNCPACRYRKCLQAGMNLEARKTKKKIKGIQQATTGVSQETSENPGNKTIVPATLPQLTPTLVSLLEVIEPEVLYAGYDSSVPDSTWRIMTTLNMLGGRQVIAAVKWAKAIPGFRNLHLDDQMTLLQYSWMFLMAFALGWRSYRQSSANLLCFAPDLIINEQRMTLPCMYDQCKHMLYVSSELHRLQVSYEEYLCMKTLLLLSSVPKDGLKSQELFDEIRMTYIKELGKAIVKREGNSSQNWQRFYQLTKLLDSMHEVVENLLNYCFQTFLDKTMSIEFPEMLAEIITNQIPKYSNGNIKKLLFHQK
Test [4] can be described thus: qHTS Assay for Identification of Small Molecule Agonists for Hypoxia Response Element Signaling Pathway (AID 914; active = well fitted activation curve with a large enough effect in the signal ratio, with a control signal flat, not every such curve was filed as active; the % refers to the signal ratio; note: potency is the fitted concentration of half-maximal effect; for activation: % of control where 0% means no effect). The following applies: ME-180 (cervical carcinoma) HRE-bla reporter, beta-lactamase ratio, CoCl2, 17 h; activation: active compounds read high. The gist of the method:
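A beta-lactamase reporter under hypoxia response element control in ME-180 cells served as the system. Compound titrations plus EC50 CoCl2 ran 17 h at 37 degrees Celsius; AC50 values were fitted from %Activity.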
In general terms: In qHTS, concentration-response curves come from the screen itself.

For test [5], the target named is Mitogen-activated protein kinase 10 (Mus musculus) (UniProt Q61831). Kind of test: JNK3 AlphaScreen Assay (AID 530).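 Note: kinase came from lysate of stimulated human HepG2 cells; signal reports phosphorylation of biotinylated GST-cJun 1-79 at Ser73 with 10 µM ATP; % is set by controls: 0 for no effect and ±100 for the full control effect.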 In short, it runs like this:
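Biotinylated GST-cJun(1-79) served as substrate for JNK3 in HepG2 lysates stimulated with IL-1beta and TNF-alpha. ATP was 10 uM final, pH 7.6. Ser73 phosphorylation was quantified by AlphaScreen (680 nm excitation).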

In test [6] the target is 3',5'-cyclic-AMP phosphodiesterase 4B (Homo sapiens) (UniProt Q07343). The test is described as follows: qHTS Assay for Inhibitors of PDE-IV (AID 607; active = well fitted activation curve with a large enough effect in the main read-out, with a control signal flat, not every such curve was filed as active; note: % of control where 0% means no effect). The gist of the method:
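ACTOne HEK293 cells carry a modified cAMP-gated CNG channel and express endogenous PDE4; plated 1000 cells/well, compounds up to 22.9 uM final. Membrane-potential dye fluorescence (ex 535/em 590) was read; parental cells received 10 uM forskolin + 100 uM RO 20-1724.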

For test [7], the target named is Pyruvate kinase (Leishmania mexicana) (UniProt Q27686). The test is described as follows: qHTS Validation Assay for Inhibitors of Leishmania Mexicana Pyruvate Kinase (AID 945; active = well fitted curve in the direction sought with a large enough effect; an effect the other way counts as inactive or inconclusive;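 note: 0% = DMSO only neutral control wells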). In short, it runs like this:
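Compounds are tested as eight-point concentration series. Reactions contain 0.2 nM LmPYK E451W, 0.5 mM PEP, 0.1 mM ADP, 7 mM MgCl2 and 50 mM KCl at pH 7.2, run 1 h at room temperature, then read by PKLight luminescence.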

The target of test [8] is Pyruvate kinase PKM (Homo sapiens) (UniProt P14618). Kind of test: qHTS Assay for Activators of Human Muscle Pyruvate Kinase (AID 954; active = well fitted curve in the direction sought with a large enough effect, not every such curve was filed as active;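 note: 0% = uninhibited enzyme and -100% = no enzyme or full thiadiazolimine inhibition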). In short, it runs like this: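 A coupled luminescent readout tracked ATP made from ADP by purified PKM2. Final conditions included 0.1 nM enzyme, PEP and ADP at 0.5 and 0.1 mM, pH 7.2 imidazole buffer with BSA, and a one-hour room-temperature reaction.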
Pyruvate kinase PKM (Homo sapiens), sequence (P14618 whole entry, looked up): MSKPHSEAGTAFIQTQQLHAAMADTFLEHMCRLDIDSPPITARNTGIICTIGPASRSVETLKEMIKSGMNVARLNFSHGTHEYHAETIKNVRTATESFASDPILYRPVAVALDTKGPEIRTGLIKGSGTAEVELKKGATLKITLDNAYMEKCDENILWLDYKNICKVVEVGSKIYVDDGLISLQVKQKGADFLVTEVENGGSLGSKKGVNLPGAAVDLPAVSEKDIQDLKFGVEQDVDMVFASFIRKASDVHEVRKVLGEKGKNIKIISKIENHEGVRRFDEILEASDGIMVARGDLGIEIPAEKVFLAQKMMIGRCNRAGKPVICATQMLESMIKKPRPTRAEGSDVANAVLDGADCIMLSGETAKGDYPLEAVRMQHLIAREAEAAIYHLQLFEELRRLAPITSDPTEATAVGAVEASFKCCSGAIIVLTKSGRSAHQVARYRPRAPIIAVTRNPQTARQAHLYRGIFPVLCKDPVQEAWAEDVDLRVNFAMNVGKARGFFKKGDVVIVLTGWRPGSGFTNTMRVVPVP

For test [9], the target named is Alpha-galactosidase A (Homo sapiens) (UniProt P06280). The test is described as follows: Counterscreen for Glucocerebrosidase Inhibitors: qHTS Assay for Human alpha-Galactosidase at pH 4.5 (AID 992; active = well fitted curve in the direction sought with a large enough effect; an effect the other way counts as inactive or inconclusive; note: 0% is about no effect). In short, it runs like this:
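Citrate buffer pH 4.5, Tween-20 0.005%. Enzyme 2 nM, substrate 80 uM, 20 min RT. Stop pH 10. Fluorescence Ex 365/Em 440. AC50 by Hill fit.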
A general note: The purpose of a counterscreen is to sort out artefacts and off-target activity.

For test [10], the target named is alpha-glucosidase (Oryza sativa, rice) (UniProt Q653V4). Kind of test: Counterscreen for Glucocerebrosidase Inhibitors: qHTS Assay for Rice alpha-Glucosidase at pH 5.0 (AID 997; active = well fitted curve in the direction sought with a large enough effect; an effect the other way counts as inactive or inconclusive;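 note: 0% = full activity with enzyme and -100% = basal without enzyme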). In short, it runs like this: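 Endpoint fluorogenic assay at pH 5.0: compounds (0.7 nM to 77 uM) titrated against 4 nM rice enzyme and 400 uM 4-MU-alpha-glucoside for 20 min at room temperature; NaOH/glycine stop, read ex 365/em 440 nm, Hill-fitted AC50.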

Test [11] deals with Glucocorticoid receptor (Homo sapiens) (UniProt P04150). Kind of test: GR-EFC Redistribution (AID 451; calls by dose curve; note: potency is the fitted concentration of half-maximal effect). The settings on record: CHO-K1 GR-EFC translocation, beta-gal luminescence, 2 h. In short, it runs like this:
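CHO-K1 cells stably expressing nuclear-localized β-gal enzyme acceptor and GR fused C-terminally to the enzyme donor fragment; ligand-driven nuclear translocation restores β-gal by complementation. Compounds titrated up to 46 uM final, 2 h at 37 °C; luminescence read.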

Test [12] addresses Cytochrome P450 2D6 (Homo sapiens) (UniProt P10635). Kind of test: qHTS Assay for Inhibitors and Substrates of Cytochrome P450 2D6 (AID 891; active = well fitted curve in the direction sought with a large enough effect; an effect the other way counts as inactive or inconclusive;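 note: luciferin methyl ether substrate demethylated by CYP2D6 with NADPH regeneration; % is set by controls: 0 for no effect and ±100 for the full control effect; nearly all actives have a fitted effect of over 60% in size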). In short, it runs like this:
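Luminescent read-out of luciferin formed by 5 nM human CYP2D6 demethylating 30 uM Luciferin-ME EGE (Km level) over 60 min at room temperature after NADPH regeneration addition. Data normalized to full inhibition by 1.43 uM quinidine.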

The target in test [13] is Cytochrome P450 2C19 (Homo sapiens) (UniProt P33261). The test is described as follows: qHTS Assay for Inhibitors and Substrates of Cytochrome P450 2C19 (AID 899; active = well fitted curve in the direction sought with a large enough effect; an effect the other way counts as inactive or inconclusive; note: potency is the fitted concentration of half-maximal effect; nearly all actives have a fitted effect of over 60% in size). In short, it runs like this:
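In 50mM KPO4, the reaction held 5nM enzyme and KM-level (10uM) Luciferin-H EGE; it ran 60 min at 37C after NADPH regeneration and a 10 min compound preincubation. Luminescence values were scaled to 57uM ketoconazole as complete inhibition.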

A number with no mark means an inactive call. Records with an inconclusive call do not appear. Calls of active or inactive are those of the source. Unless noted, calls come from the whole dose curve; as a rule, active = well fitted curve in either direction with a large enough effect (not every such curve was filed as active); inconclusive = small, poorly fitted or top-dose-only effect, or another doubt; inactive = flat fitted curve, though single readings scatter.

Alpha-galactosidase A (Homo sapiens), sequence (P06280 whole entry, looked up): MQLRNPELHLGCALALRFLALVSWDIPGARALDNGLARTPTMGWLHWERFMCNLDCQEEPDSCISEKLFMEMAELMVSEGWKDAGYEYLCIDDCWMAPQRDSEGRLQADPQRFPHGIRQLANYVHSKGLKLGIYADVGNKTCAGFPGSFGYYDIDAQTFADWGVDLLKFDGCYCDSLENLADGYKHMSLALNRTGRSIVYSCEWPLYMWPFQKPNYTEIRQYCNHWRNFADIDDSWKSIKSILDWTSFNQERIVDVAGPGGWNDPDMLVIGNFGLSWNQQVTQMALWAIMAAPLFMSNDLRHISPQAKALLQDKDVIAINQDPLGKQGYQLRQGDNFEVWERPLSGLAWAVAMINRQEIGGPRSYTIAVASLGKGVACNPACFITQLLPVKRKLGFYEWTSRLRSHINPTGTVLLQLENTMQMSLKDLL
3',5'-cyclic-AMP phosphodiesterase 4B (Homo sapiens), sequence (Q07343 whole entry, looked up): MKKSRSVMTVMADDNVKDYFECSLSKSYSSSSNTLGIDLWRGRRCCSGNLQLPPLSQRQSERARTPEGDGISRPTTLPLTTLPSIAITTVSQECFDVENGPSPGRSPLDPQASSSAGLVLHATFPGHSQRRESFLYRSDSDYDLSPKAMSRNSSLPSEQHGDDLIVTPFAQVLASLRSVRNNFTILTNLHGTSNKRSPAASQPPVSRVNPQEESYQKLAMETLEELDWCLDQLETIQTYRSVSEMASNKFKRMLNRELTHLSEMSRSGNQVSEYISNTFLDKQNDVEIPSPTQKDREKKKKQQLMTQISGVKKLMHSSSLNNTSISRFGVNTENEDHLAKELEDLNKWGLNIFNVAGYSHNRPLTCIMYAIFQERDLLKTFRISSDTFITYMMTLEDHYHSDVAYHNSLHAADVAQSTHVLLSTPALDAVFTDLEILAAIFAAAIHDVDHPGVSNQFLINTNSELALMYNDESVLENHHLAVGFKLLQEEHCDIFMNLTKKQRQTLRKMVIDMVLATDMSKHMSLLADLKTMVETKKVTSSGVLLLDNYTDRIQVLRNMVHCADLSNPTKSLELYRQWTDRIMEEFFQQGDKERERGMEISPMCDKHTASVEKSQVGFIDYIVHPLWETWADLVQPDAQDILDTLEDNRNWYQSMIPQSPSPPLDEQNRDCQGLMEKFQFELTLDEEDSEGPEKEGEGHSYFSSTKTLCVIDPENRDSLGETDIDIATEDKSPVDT
Cytochrome P450 2D6 (Homo sapiens), sequence (P10635 whole entry, looked up): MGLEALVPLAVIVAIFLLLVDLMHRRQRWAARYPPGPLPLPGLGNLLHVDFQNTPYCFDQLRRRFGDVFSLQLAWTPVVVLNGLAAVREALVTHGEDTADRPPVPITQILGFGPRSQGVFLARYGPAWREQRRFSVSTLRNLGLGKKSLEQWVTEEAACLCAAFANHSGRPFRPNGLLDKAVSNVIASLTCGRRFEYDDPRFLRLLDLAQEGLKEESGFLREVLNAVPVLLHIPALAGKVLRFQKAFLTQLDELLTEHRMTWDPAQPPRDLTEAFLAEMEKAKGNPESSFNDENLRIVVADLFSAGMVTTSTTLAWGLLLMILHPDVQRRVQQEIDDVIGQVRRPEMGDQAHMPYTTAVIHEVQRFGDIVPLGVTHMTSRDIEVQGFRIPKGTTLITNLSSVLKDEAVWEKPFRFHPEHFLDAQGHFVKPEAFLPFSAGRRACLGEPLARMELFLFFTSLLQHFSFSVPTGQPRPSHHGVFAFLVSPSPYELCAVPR
Cytochrome P450 2C19 (Homo sapiens), sequence (P33261 whole entry, looked up): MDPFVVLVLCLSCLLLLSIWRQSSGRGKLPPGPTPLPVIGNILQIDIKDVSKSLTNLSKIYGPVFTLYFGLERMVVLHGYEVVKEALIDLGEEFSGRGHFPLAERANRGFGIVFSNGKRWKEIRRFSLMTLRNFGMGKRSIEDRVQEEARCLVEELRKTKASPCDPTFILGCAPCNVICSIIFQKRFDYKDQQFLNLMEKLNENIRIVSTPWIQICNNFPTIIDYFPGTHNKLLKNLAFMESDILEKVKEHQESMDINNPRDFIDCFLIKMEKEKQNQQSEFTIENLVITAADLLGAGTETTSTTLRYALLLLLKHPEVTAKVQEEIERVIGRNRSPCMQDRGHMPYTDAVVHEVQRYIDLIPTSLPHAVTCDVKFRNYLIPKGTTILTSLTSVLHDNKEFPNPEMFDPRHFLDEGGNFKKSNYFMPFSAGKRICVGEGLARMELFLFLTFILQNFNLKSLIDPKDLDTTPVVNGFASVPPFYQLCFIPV
Pyruvate kinase (Leishmania mexicana), sequence (Q27686 2-499 E452W): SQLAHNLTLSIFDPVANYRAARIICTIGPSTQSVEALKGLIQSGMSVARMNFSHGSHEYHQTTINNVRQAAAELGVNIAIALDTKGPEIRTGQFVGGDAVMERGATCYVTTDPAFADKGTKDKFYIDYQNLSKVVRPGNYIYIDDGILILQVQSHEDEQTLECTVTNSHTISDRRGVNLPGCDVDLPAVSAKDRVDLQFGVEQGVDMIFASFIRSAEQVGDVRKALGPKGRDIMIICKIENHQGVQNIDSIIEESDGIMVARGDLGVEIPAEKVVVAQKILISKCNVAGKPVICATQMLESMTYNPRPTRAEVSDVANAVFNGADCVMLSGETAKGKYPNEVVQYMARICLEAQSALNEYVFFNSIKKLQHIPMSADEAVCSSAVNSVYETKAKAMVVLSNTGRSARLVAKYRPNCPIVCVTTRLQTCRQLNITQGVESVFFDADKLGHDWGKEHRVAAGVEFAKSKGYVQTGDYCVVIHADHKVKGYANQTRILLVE

Take `CCc1cc(=O)oc2c(CN3CCCC3)c(O)c(Cl)cc12`: in [1], the activity change, negative = inhibition was 12.3%. In addition, the activity, negative = inhibition in test [2] was 4.15%. Moreover, the figures for the Potency in test [3] and in [4] were more than 20.6 µM and 7.94 µM (active), respectively.

Take `CCOC(=O)C1=C(C)NC(C)=C(C(=O)OC)[C@H]1c1cccc(Cl)c1Cl`: the activity change, negative = inhibition in test [1] was -9.86% [at 38 µM]. In addition, in [2], the activity, negative = inhibition is -0.0099% [at 38 µM]. Also, in test [3], the Potency was more than 46 µM. Also, the Potency result in [5], in test [6] and in test [7] was “inactive” each time. Also, the compound was classed as inactive in test [8], in [9] and in [10].

On to `COCCNC(=O)c1c(N)n(/N=C/c2cccs2)c2nc3ccccc3nc12`, for which the activity change, negative = inhibition in test [1] was -0.395%. The activity, negative = inhibition in test [2] is 19.9%. For the same compound, the Potency in [3] was more than 20.6 µM; in [4], 10 µM (active).

In the case of `CC(C)OCCCn1c(=N)c(C(N)=S)cc2c(=O)n3ccccc3nc21`, the activity change, negative = inhibition in test [1] is -4.52%. Besides, the activity, negative = inhibition in [2] was -1.51%. In [3], the Potency is more than 20.6 µM. Also, the activation in test [4] is 13.6%.

Take `N#CC1=C(N)OC2=C(C(=O)CCC2)[C@]12C(=O)N(CC(N)=O)c1ccccc12`: the activity change, negative = inhibition in [1] is 12%. In addition, the activity, negative = inhibition in test [2] is 1.02%. Moreover, in test [3], the Potency was more than 20.6 µM. Besides, the activation in test [4] is -22.1%.

Regarding `Cc1cccn2c(=O)c(/C=C(\C#N)S(=O)(=O)c3ccccc3)c(N3CCN(C)CC3)nc12`, the activity change, negative = inhibition in test [1] is -0.352%. In addition, in test [2], the activity, negative = inhibition is 3.87%. Besides, the Potency in test [3] was more than 20.6 µM. Also, the activation in test [4] was -11.6%.

In the case of `CCCCCNC(=O)c1c(N)n(/N=C/c2ccco2)c2nc3ccccc3nc12`, in test [1], the activity change, negative = inhibition is 20.3%. Moreover, the activity, negative = inhibition in [2] was 28.5%. The Potency in test [3] was more than 20.6 µM; in test [4], 7.94 µM (active).

Consider `CC(CN1CCN(C)CC1)OC(=O)c1ccc(Cl)cc1Cl` (stereo unspecified), for which the activity change, negative = inhibition in test [1] is 12%. In addition, the activity, negative = inhibition in [2] was -1.03%. For the same compound, in test [3], the Potency is more than 20.6 µM. Further, the activation in test [4] was -4.39%.

For `CC1(C)CCN(Cc2ccccc2)C1CC#N` (stereo unspecified), the activity change, negative = inhibition in [1] is -13.4%. In addition, in [2], the activity, negative = inhibition is 6.87%. Moreover, the Potency in test [3] was more than 20.6 µM. The activation in test [4] is 7.94%.

As to `Clc1ccc([C@@H](c2ccccc2Cl)C(Cl)Cl)cc1`, the activity change, negative = inhibition in test [1] was -7.25% [at 38 µM]. The activity, negative = inhibition in [2] was 2.17% [at 38 µM]. For the same compound, the Potency in test [3] is more than 46 µM; in [11], more than 46 µM; in test [13], 0.631 µM (active). In test [12], the Potency entry is “inactive”.

For `CCOC(=O)c1[nH]c2ccc(OC)cc2c1NC(=O)CCN1CCC(C)CC1`, the activity change, negative = inhibition in test [1] is 8.62%. Moreover, the activity, negative = inhibition in [2] is 8.76%. For the same compound, in test [3], the Potency is more than 20.6 µM. Moreover, in test [4], the activation was -29.8%.

For `CCCc1cc(=O)oc2c(CN3CCN(C)CC3)c(O)c(Cl)cc12`, the activity change, negative = inhibition in test [1] was -0.941%. For the same compound, the activity, negative = inhibition in [2] is -1.37%. In addition, the Potency in test [3] is more than 20.6 µM; in [4], 5.01 µM (active).

Turning to `Cc1ccc(S(=O)(=O)c2cc3c(=O)n4ccccc4nc3n(C)c2=N)cc1`, in test [1], the activity change, negative = inhibition was 23.8%. For the same compound, the activity, negative = inhibition in [2] was 26.2%. The Potency in test [3] is more than 20.6 µM; in test [4] it was 7.94 µM (active).

For the compound `CCOCCSc1nc2c(c(=O)[nH]c(=O)n2C)n1CCCc1ccccc1`, the activity change, negative = inhibition in test [1] was 3.98%. Moreover, the activity, negative = inhibition in test [2] is -3.21%. Also, the Potency in [3] is more than 20.6 µM. The activation in test [4] is 6%.

Regarding `c1ccc2c(c1)NC(c1ccncc1)n1c-2nc2ccccc21` (stereo unspecified), in test [1], the activity change, negative = inhibition was -17.1%. Also, in test [2], the activity, negative = inhibition was -7.32%. Also, in [3], the Potency is more than 20.6 µM. The activation in test [4] was 15.3%.

For the compound `CCC(=O)Nc1c(C#N)c2nc3ccccc3nc2n1C1CCCCC1`, in [1], the activity change, negative = inhibition is -0.0903%. Besides, in test [2], the activity, negative = inhibition is 20.4%. Besides, the Potency in test [3] is more than 20.6 µM; in test [4] it was 10 µM (active).

`COc1cccc(/C(O)=C2/C(=O)C(=O)N(CCCN(C)C)C2c2cccc(Cl)c2)c1` (stereo unspecified): the activity change, negative = inhibition in [1] was 5.09%. Further, the activity, negative = inhibition in test [2] is 5.04%. Further, the Potency in test [3] is more than 20.6 µM. Further, the activation in [4] was 9.88%.

With `COC(=O)c1[nH]c2cc(OC)ccc2c1NC(=O)CCN1CCCC(C)(C)C1`, the activity change, negative = inhibition in test [1] is -14.5%. The activity, negative = inhibition in test [2] was 2.32%. Moreover, the Potency in test [3] was more than 20.6 µM. Further, the activation in [4] was 10.2%.

With `CCOC(=O)C1=C(C)NC(SCC(=O)Nc2nc(C)cs2)=C(C#N)C1c1cccs1` (stereo unspecified), the activity change, negative = inhibition in test [1] was -22.9%. In test [2], the activity, negative = inhibition is -27.7%. The Potency was more than 20.6 µM in [3] and 10 µM (active) in [4].

Regarding `Cc1nnc2c(NC(C)C)nc3ccccc3n12`, the activity change, negative = inhibition in test [1] was 14.9%. Further, the activity, negative = inhibition in test [2] is -12.6%. Moreover, the Potency was more than 20.6 µM in test [3] and 10 µM (active) in test [4].

On to `CCCCn1cnc2c(c1=O)c1nc3ccccc3nc1n2Cc1ccc2c(c1)OCO2`, for which the activity change, negative = inhibition in test [1] is 29.8%. The activity, negative = inhibition in test [2] is 10.3%. In addition, the Potency in test [3] is more than 20.6 µM; in [4], 12.6 µM (active).
